Shown are actives, neighbours in structure and some others; about 3.5% of the full set was active somewhere.
GPR151 ag: activators of human GPR151, primary screen, cell-based, PathHunter beta-arrestin, luminescence; activation, % at 11.2 µM; G-protein coupled receptor 151 (Homo sapiens), Q8TDV0; 650,000 compounds, 1% hits; PathHunter beta-arrestin GPR151 cells; in the data active = activation above about 4.9%
FBW7 activator: FBW7 E3 ligase activators, primary screen, biochemical, AlphaScreen, human; normalized activity (activation), % at 26.1 µM; AID 1259310, 2017; AlphaScreen FBW7–phospho-cyclin E peptide binding, activator screen; F-box/WD repeat-containing protein 7 (Homo sapiens), Q969H0; 650,000 compounds, 0.13% hits; in the data active = normalized activity above about 1.9%;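 also: purified mutant Fbw7 with reduced substrate affinity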
Target sequence (Q969H0 whole entry, looked up): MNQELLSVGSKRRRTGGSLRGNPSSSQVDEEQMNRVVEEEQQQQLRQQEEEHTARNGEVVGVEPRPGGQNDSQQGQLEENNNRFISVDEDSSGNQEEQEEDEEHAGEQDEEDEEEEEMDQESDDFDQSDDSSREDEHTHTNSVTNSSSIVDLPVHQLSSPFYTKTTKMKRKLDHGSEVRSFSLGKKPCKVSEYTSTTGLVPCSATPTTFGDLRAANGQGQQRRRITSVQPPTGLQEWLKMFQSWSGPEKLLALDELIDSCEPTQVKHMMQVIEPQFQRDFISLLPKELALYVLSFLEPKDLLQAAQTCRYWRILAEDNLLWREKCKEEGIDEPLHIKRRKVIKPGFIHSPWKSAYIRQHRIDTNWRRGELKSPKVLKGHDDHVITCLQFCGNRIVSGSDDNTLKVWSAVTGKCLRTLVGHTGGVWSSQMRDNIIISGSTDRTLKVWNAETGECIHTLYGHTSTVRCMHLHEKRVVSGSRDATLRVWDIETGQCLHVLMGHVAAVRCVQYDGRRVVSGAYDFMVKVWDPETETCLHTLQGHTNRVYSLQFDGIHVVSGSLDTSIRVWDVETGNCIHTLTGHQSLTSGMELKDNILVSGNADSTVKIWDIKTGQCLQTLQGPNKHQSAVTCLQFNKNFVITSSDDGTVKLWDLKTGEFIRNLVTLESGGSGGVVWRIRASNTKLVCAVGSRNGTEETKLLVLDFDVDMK
MITF primary: MITF inhibitors, primary screen, biochemical, AlphaScreen, human | Microphthalmia-associated transcription factor (Homo sapiens), O75030 | AlphaScreen MITF homodimerization, bead proximity signal | inhibition, % at 2.6 µM | 650,000 compounds, 0.91% hits | AID 1259374, 2018; in the data active = inhibition above about 50%
TEAD-YAP block: TEAD-YAP interaction inhibition, primary screen, TEAD-YAP interaction inhibitor project, luminescence, HEK-TIYL cells | TEAD-Gal4/YAP UAS-luciferase luminescence | inhibition, % at 9.12 µM | 640,000 compounds, 1.4% hits; in the data active = inhibition above about 32%
Hits are given with their value.

For CCOC(=O)c1cccc(NC(=O)/C=C/c2ccccc2[N+](=O)[O-])c1 the results were GPR151 ag inactive, FBW7 activator inactive, MITF primary inactive and TEAD-YAP block 33.2.
For O=C(CSc1ncnc2c1nnn2-c1ccc(F)cc1)N1CCCC1 the results were GPR151 ag inactive, FBW7 activator inactive, MITF primary inactive and TEAD-YAP block inactive.
For CSc1ccc(C(=O)NCC2CCC3(CCN(Cc4ccccn4)CC3)O2)cc1 (configuration not stated) the results were GPR151 ag inactive, FBW7 activator inactive, MITF primary inactive and TEAD-YAP block inactive.
O=C(NCc1cccc(Oc2ccc(F)cc2)c1)c1ccccn1 was read as GPR151 ag inactive, FBW7 activator inactive, MITF primary inactive and TEAD-YAP block 54.
O=C(N/N=C/c1ccccc1)c1ccc(=O)[nH]n1 was read as GPR151 ag inactive, FBW7 activator inactive, MITF primary inactive and TEAD-YAP block inactive.
For COc1ccc(-c2nc(NCc3nc4ccccc4[nH]3)c3ncn(C(C)C)c3n2)cc1 the results were GPR151 ag inactive, FBW7 activator inactive, MITF primary inactive and TEAD-YAP block 71.
N#Cc1cc2c(nc1SC1CC(=O)N(c3ccccc3)C1=O)CCC2 (configuration not stated) was read as GPR151 ag inactive, FBW7 activator inactive, MITF primary inactive and TEAD-YAP block 39.0.
`Cc1c(Cl)cccc1NC(=O)c1ccccc1C(=O)O` gave GPR151 ag inactive, FBW7 activator inactive, MITF primary inactive and TEAD-YAP block inactive.
COc1ccc(Nc2nc(N)c3ccccc3n2)cc1 was read as GPR151 ag inactive, FBW7 activator inactive, MITF primary inactive and TEAD-YAP block 72.6.
O=C1CCCN1CCCNc1nccc(Nc2ccc(Oc3ccccc3)cc2)n1 was read as GPR151 ag inactive, FBW7 activator inactive, MITF primary inactive and TEAD-YAP block 39.
Screening O=S(=O)(Nc1ccc(S(=O)(=O)Nc2ccccc2)cc1)c1ccccc1 returned GPR151 ag inactive, FBW7 activator inactive, MITF primary inactive and TEAD-YAP block inactive.
`Cn1c(-c2ccccc2)c(C(C[N+](=O)[O-])c2ccco2)c2ccccc21` (configuration not stated) gave GPR151 ag inactive, FBW7 activator inactive, MITF primary inactive and TEAD-YAP block 54.
c1ccc(-n2cnc3c(Nc4ccc(N5CCOCC5)cc4)nc(Nc4nccc5ccccc45)nc32)cc1 was read as GPR151 ag inactive, FBW7 activator inactive, MITF primary inactive and TEAD-YAP block 43.
OC1CCN(Cc2cccc(Oc3ccccc3)c2)CC1 was read as GPR151 ag inactive, FBW7 activator inactive, MITF primary inactive and TEAD-YAP block inactive.
For CC(C(=O)N1CCc2ccccc2C1)N(c1ccc(Cl)cc1)S(C)(=O)=O (configuration not stated) the results were GPR151 ag inactive, FBW7 activator inactive, MITF primary inactive and TEAD-YAP block inactive.
Screening COc1ccc(C2C3=C(Nc4[nH]c(=O)[nH]c(=O)c42)c2ccccc2C3=O)cc1 (configuration not stated) returned GPR151 ag inactive, FBW7 activator inactive, MITF primary inactive and TEAD-YAP block 56.
`Cc1cccn2c(=O)c3cc(C(=O)NC4CCCCC4)c(=N)n(CCCn4ccnc4)c3nc12` gave GPR151 ag inactive, FBW7 activator 2.1, MITF primary inactive and TEAD-YAP block inactive.
`CCN1CCN(C(=O)C2CCN(S(C)(=O)=O)CC2)CC1` gave GPR151 ag inactive, FBW7 activator inactive, MITF primary inactive and TEAD-YAP block inactive.
O=C(Nc1cc(-c2cccc(-c3ccccc3)c2)ccn1)C1CCOC1 (configuration not stated) was read as GPR151 ag inactive, FBW7 activator inactive, MITF primary inactive and TEAD-YAP block inactive.
Cc1cc(Nc2cccc(Cl)c2)c2ccc(Cl)cc2n1 was read as GPR151 ag inactive, FBW7 activator inactive, MITF primary inactive and TEAD-YAP block inactive.
For O=C(O)/C=C/c1ccc2ccccc2n1 the results were GPR151 ag inactive, FBW7 activator inactive, MITF primary inactive and TEAD-YAP block inactive.
`CCCCSc1nnc2c(n1)OC(c1cccc(Br)c1)Nc1ccccc1-2` (configuration not stated) gave GPR151 ag inactive, FBW7 activator inactive, MITF primary inactive and TEAD-YAP block inactive.
CCN(CC)S(=O)(=O)c1ccc(Cl)c(C(=O)Oc2cccc(NC(=O)c3ccc(OC)cc3)c2)c1 was read as GPR151 ag inactive, FBW7 activator inactive, MITF primary inactive and TEAD-YAP block 67.
`COc1ccc(CCNC(=O)CSc2ccc3nnc(-c4ccccc4)n3n2)cc1OC` gave GPR151 ag inactive, FBW7 activator 2.7, MITF primary inactive and TEAD-YAP block inactive.
